KB-3-1 cytotox – kills parental KB-3-1 adenocarcinoma cells; KB-3-1 viability, CellTiter-Glo ATP luminescence, 72 h; Potency, µM (top dose mostly 46.1 µM), most hits filed as cytotoxic; hit rate 1.4% among 400,000; note: nearly all actives have a fitted effect of over 60% in size
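Parental KB-3-1 viability, qHTS format: 72 h compound exposure, 37 °C; CellTiter-Glo; media-only wells and DMSO plates as controls; concentration-effect fits on corrected data.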
HT1080NT lethal – kills 2HG-producing HT-1080-NT fibrosarcoma cells; HT-1080-NT fibrosarcoma viability, CellTiter-Glo ATP luminescence, 48 h; Potency, µM (top dose mostly 46.1 µM), without a hit: at the top dose activity, negative = less viability, actives largely listed as cytotoxic; hit rate 1.6% among 360,000; AID 686970;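 note: NT is the 2HG producing partner of a matched IDH1 knockdown line; 0% = DMSO-treated cells and -100% = media-only wells without cells; nearly all actives have a fitted effect of over 55% in size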
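Toxicity toward the 2HG-producing NT line was scored as %Activity, normalised to DMSO and no-cell wells, from CellTiter-Glo luminescence after 48 hours' treatment.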
TDP1 cell noCPT – qHTS for Inhibitors of human tyrosyl-DNA phosphodiesterase 1 (TDP1): qHTS in cells in absence of CPT | DT40 Tdp1-/- hTDP1 cells, no CPT, ATP luminescence, 48 h | hit rate 15% among 420,000 | AID 686978, 2013 | Potency, µM (series often up to 46.2 µM), without a hit: at the top dose activity change, negative = growth inhibition, hits mostly inhibitors; note: nearly all actives have a fitted effect of over 55% in size
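Seeded 400 DT40-hTDP1 cells/well (vehicle DMSO, no 20 nM CPT); pinned compounds; ≥48 hr at 37 °C; CellTiter-Glo luminescence as viability measure.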
TDP1 cell CPT – growth inhibition of DT40 Tdp1-/-;hTDP1 cells with camptothecin (screen for TDP1 inhibitors). Potency, µM (titrated, usually from 46.2 µM), inactives show at the highest dose activity change, negative = growth inhibition, actives largely listed as inhibitors. chicken DT40 Tdp1-/-;hTDP1 cells + 20 nM CPT, ATP luminescence, 48 h. hit rate 12% among 420,000. AID 686979; note: nearly all actives have a fitted effect of over 55% in size
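Chicken DT40 Tdp1-/- cells stably complemented with human TDP1 were seeded at 400 cells/well in medium containing 20 nM camptothecin, exposed to pin-transferred compounds, and grown at 37 °C for at least 48 hr. Viability was read as ATP luminescence.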
HT1080 IDH1KD tx – HT-1080 IDH1 knockdown cell toxicity (counter line). HT-1080 IDH1 knockdown viability, ATP luminescence, 48 h. Potency, µM (top dose mostly 46.1 µM), for inactives: at the highest dose activity, negative = toxicity, most hits filed as cytotoxic. AID 686971. hit rate 2% among 360,000;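 note: 0% = DMSO wells and -100% = cell-free medium wells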
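Viability of IDH1-knockdown HT-1080 fibrosarcoma cells was assessed by CellTiter-Glo after 48 h at 37 °C with titrated compound; concentration-effect curves were classified by fit quality and response size.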
KB-V1 MDR tox – KB-V1 MDR subline cytotoxicity; KB-V1 MDR cells viability, CellTiter-Glo, 72 h; Potency, µM (doses to about 46.1 µM), most hits filed as cytotoxic; hit rate 3.4% among 400,000; note: nearly all actives have a fitted effect of over 60% in size
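Drug-selected KB-V1 cells, grown in DMEM lacking phenol red with 10% FBS, receive compound titrations; after three days at 37 degrees C, surviving cell ATP is quantified by CellTiter-Glo luminescence and responses normalized and curve-fitted.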
An asterisk follows results filed as active; i = inactive; ? = inconclusive; nt = no result given; ! = a repeat was not active; [ ] = remark or other dose. The list is not random: actives were taken first. Their share in the collection is about 19%. Calls come from the whole dose curve; as a rule, active = well fitted curve in the direction sought with a large enough effect; inconclusive = small, poorly fitted or top-dose-only effect, or another doubt; inactive = no such curve, though single readings can be large; an effect the other way counts as inactive or inconclusive. Unless noted, % is set by controls: 0 for no effect and ±100 for the full control effect; potency is the fitted concentration of half-maximal effect.

SMILES	KB-3-1 cytotox	HT1080NT lethal	TDP1 cell noCPT	TDP1 cell CPT	HT1080 IDH1KD tx	KB-V1 MDR tox
CCOc1ccc(/C=C2\SC(N3CCCCC3)=NC2=O)cc1	i	-4%	2.9µM*	6.5µM*	0%	i
COc1ccc2[nH]c(=O)c(CN(CC3CCCO3)C(=S)Nc3ccccc3)cc2c1 (centres undefined)	i	-8%	?	?	1%	i
Cc1cccc(-c2nc(CN3CCCC(C(=O)NC4CCCCCC4)C3)c(C)o2)c1 (centres undefined)	i	20µM*	18µM*	21µM*	?	21µM*
COc1ccc(CNC(=O)c2ccc(NC(=O)N3CCSc4ncccc43)cc2)cc1	i	nt	?	?	nt	i
CC(=O)c1c(C)[nH]c(C(=O)OCC(=O)Nc2ccc(Cl)cc2[N+](=O)[O-])c1C	i	18µM*	1.8µM*	3.7µM*	-27%	?
CCCCn1c2nc3ccccc3nc2c2c(=O)n(CC(C)C)cnc21	i	1%	21%	1%	11%	i
CSc1cccc(NC(=O)C(=O)NCc2ccccc2)c1	i	-25%	-8%	-2%	-1%	i
CCCCC1Cc2[nH]c(=S)[nH]c(=O)c2C(c2ccc(C(C)C)cc2)O1 (centres undefined)	i	21%	23µM*	16µM*	5%	i
CCn1cc(/C=C/C(=O)NCc2c(C)nn(C)c2C)cn1	i	1%	-27%	-19%	1%	i
CCC(C)n1c(SCC(=O)N(CC)c2c(N)n(Cc3ccccc3)c(=O)[nH]c2=O)nc2ccccc2c1=O (centres undefined)	i	?	-13%	-26%	6%	?
CCOc1ccccc1CNC(=O)C1CCN(S(=O)(=O)N2CCC(C)CC2)CC1	i	2%	?	?	1%	?
CCN(CC)c1nc(N)c2c(N)n(-c3ccccc3C)c(=S)c(C#N)c2c1C#N	i	13%	-17%	-4%	7%	i
COc1ccc2c(=O)c3c(=O)n(Cc4ccco4)c(C(C)C)nc3oc2c1	i	3%	-23%	3%	-9%	21µM*
CCCCCCCCN1C(=O)[C@H](CC(=O)NCCC(C)C)C[C@@]2(C(=O)OC)CC(C)(C)CC=C12	i	-14%	?	?	-14%	?
CCNc1ncc2nc(-c3ccc(F)cc3)c(=O)n(CCOC)c2n1	nt	nt	-3%	-22%	nt	nt
CC(C)CN(C(=O)C1CCCO1)C1CCS(=O)(=O)C1 (centres undefined)	i	3%	-9%	-6%	16%	i
Cc1cc(C)c(S(=O)(=O)N2CCCCC2)cc1N(C)S(=O)(=O)c1ccc(Cl)cc1	i	-3%	16µM*	23µM*	-6%	i
O=C(CSc1nc(=O)n(Cc2cccnc2)c2c1CCC2)Nc1cccc(Cl)c1	i	nt	?	-26%	nt	i
Nc1ccccc1N=c1ssnc1Cl	i	-14%	?	?	-1%	i
CC(=O)Nc1ccc(SCC(=O)Nc2ccccc2-c2ccccc2)cc1	i	-2%	23µM*	?	-9%	?
Cc1ccc(N(C(C)C(=O)Nc2ccc3c(c2)OCO3)S(C)(=O)=O)cc1 (centres undefined)	i	13%	21µM*	13µM*	13%	i
Cc1ccc(-c2nc(SCC(=O)NCC3CCCO3)c(-c3ccc(C)cc3)[nH]2)cc1 (centres undefined)	i	-5%	?	?	2%	i
Cc1ccccc1-n1c(SCC(=O)c2c(N)n(C)c(=O)n(C)c2=O)nc2sc3c(c2c1=O)CCCC3	?	-3%	23µM*	18µM*	-22%	23µM*
CNc1nc(C)nc(-n2nc(C)cc2C)n1	i	-4%	-4%	-9%	-1%	i
N#Cc1nc(Cc2cccc3ccccc23)oc1NCC1CCCO1 (centres undefined)	i	-11%	-12%	?	-19%	16µM*
SMILES	KB-3-1 cytotox	HT1080NT lethal	TDP1 cell noCPT	TDP1 cell CPT	HT1080 IDH1KD tx	KB-V1 MDR tox
C/C(=N\N1C(=O)c2ccccc2NC1c1ccccc1)c1ccccc1O (centres undefined)	i	-10%	7.3µM*	4.6µM*	-13%	i
Cc1c(NC(=O)c2ccccc2)cc(C(C)C)c(O)c1S(=O)(=O)c1ccc(Cl)cc1	i	nt	?	21µM*	nt	i
O=C(CCc1nc(-c2ccccc2F)no1)Nc1ccc(Oc2ccccc2)cc1	?	15µM*	10µM*	23µM*	16µM*	?
Cc1ccc(-n2c(Cc3cccs3)nnc2SCC(=O)Nc2ccc(F)c(F)c2)cc1	i	-11%[9.24 µM]	-18%	-10%	11µM*	i
c1ccc(C2Nc3cccc4cccc(c34)N2)cc1	i	1%	-89%	18µM*	4%	i
Cc1ccccc1-n1c(C)nnc1SCC(=O)NCC1CCCO1 (centres undefined)	i	?	5%	-1%	22µM*	i
COc1ccc(NC(=O)N2CCCC3(CCN(C(=O)c4ccc(OC)cc4)CC3)C2)cc1	nt	nt	-30%	4%	nt	nt
Cc1ccc(-n2nnnc2CSc2nnc(-c3ccc(O)cc3)o2)cc1	i	4%	?	-27%	2%	i
COCCN(Cc1ccccc1)C(=O)c1ccc2c(=O)n3c(nc2c1)CCC3	i	17%	2%	-2%	9%	i
CC1(NC(=O)CCc2ccccc2)CCN(CCCc2ccccc2)C1=O (centres undefined)	?	6%	?	15µM*	14%	i
O=C(COc1cccnc1[N+](=O)[O-])NCCc1ccccc1	i	3%	-11%	-1%	-2%	i
Cc1nc(=S)c2c([nH]1)-c1ccccc1CC21CCCCC1	?	-1%	18µM*	21µM*	-15%	i
c1ccc2[nH]c3cc4ncnc4cc3nc2c1	?	-10%	18µM*	?	-9%	?
CCc1cccc(C)c1NC(=O)c1cc2ccccc2o1	i	nt	16µM*	18µM*	nt	i

Screening data (PubChem)
